Mm-Cpn inhibitor: inhibitors of Methanococcus maripaludis chaperonin TRiC (MmCpn); purified Mm-Cpn ATPase, ADP Transcreener TR-FRET; Potency, µM (top dose mostly 76.9 µM), most hits filed as inhibitors; 0.031% of 330,000 active; further: nearly all actives have a fitted effect of over 80% in size
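Measured: ADP formation by purified Mm-CPN. Conditions: 25 nM protein, 10 uM ATP, Tris pH 7.4 with Mg2+, K+ and DTT, 37°C for 30 min. Detection: Transcreener HTRF after 30 min at room temperature.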
Integrin act MD: activates integrin-mediated alleviation for muscular dystrophy | alpha7betagal myoblasts, beta-gal FDG fluorescence, 48 h | Potency, µM (titrated, usually from 38.3 µM), usual class: activators | 0.064% of 350,000 active | AID 624291; further: nearly all actives have a fitted effect of over 60% in size
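alpha7betagal+/- myoblasts (passage 13, 250/well) treated 48 h at 37C with compounds at 1:260 dilution of DMSO stock. Lysed, then beta-galactosidase activity read as FDG fluorescence (ex 480/em 540) after 30 min, with pre-read for autofluorescence.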
p53 reactivator: mutant p53 re-activation in reporter cells; AID 504706; H1299 p53-A138V BP100-luciferase reporter, luminescence, 24 h; Potency, µM (highest dose often 92.2 µM), most hits filed as activators; 0.063% of 320,000 active; further: nearly all actives have a fitted effect of over 45% in size
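p53-null H1299 cells stably carrying temperature-sensitive p53-A138V and a BP100-luciferase reporter were pinned with compounds (4-point, 1:5 series) and held 24 hrs at 37 deg C. Luminescence was read 10 min after detection reagent.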
USP2a block: blocks human ubiquitin-specific protease USP2a | O75604 | USP2 core, Ub-CHOP2 coupled fluorogenic reporter, 485/531 | Potency, µM (doses to about 38.3 µM), hits mostly inhibitors | 0.01% of 330,000 active | AID 463254
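USP2 core (10nM final) preincubated 30min RT with compound in 20mM Tris-HCl pH 8.0, 2mM CaCl2, 2mM beta-mercaptoethanol, 0.05% CHAPS; 25nM Ub-CHOP2 plus 25nM reporter substrate added, fluorescence (Ex485/Em531) read after 60min.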
ClpP mod: qHTS Assay for Activators of ClpP; AID 651965, 2013; 1.9% of 340,000 active; purified B. subtilis ClpP, FRET peptide cleavage, 20 min; Potency, µM (series often up to 57.5 µM); ATP-dependent Clp protease proteolytic subunit (Bacillus subtilis (strain 168)), P80244; active means well fitted falling curve with a large enough effect; inconclusive means small, poorly fitted or top-dose-only effect; inactive means no such curve, though single readings can be large or run the other way; further: the source files actives as falling curves though it sought activators and does not explain the sign; nearly all actives have a fitted effect of over 65% in size
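Purified B. subtilis ClpP, 10 microg/mL final in Tris/HCl pH8 with KCl, BSA, glycerol and Tween-20, cleaved an Abz/nitrotyrosine-quenched decapeptide. Fluorescence (ex 320, em 430) was read at 0 and 20 min at room temperature. Delta was normalized to 5.8 microM ADEP and DMSO/no-enzyme controls.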
Eya2 phos inh: blocks the phosphatase activity of human Eya2; O00167; recombinant Eya2, OMFP fluorescence dephosphorylation (OMFP is methylfluorescein phosphate); Potency, µM (top dose mostly 76.9 µM), hits mostly inhibitors; 0.006% of 330,000 active; AID 488837
Target sequence (O00167 whole entry, looked up): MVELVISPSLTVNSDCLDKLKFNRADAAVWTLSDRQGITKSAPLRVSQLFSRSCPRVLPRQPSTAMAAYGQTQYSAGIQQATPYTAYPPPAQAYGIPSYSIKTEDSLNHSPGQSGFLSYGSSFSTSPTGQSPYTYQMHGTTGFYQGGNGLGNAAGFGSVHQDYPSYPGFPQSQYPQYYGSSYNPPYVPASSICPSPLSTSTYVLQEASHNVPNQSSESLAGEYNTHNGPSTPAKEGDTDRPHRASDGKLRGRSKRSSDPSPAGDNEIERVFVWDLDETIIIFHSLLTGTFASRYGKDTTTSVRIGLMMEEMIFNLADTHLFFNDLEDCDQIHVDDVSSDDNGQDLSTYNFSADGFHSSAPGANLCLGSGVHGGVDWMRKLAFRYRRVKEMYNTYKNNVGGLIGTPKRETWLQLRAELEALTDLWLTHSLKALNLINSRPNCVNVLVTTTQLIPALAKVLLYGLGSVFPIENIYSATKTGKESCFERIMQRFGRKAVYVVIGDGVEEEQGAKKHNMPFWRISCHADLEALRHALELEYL
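Eya2 (0.2 uM) preincubated 10 min at ambient with compound, then OMFP substrate added at 50 uM; 10 min reaction in 50 mM HEPES pH 7.5, 50 mM NaCl, 5 uM MgCl2, 0.05% BSA, 1 mM DTT. Fluorescence read at Ex 485/Em 525 nm.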
ClpP inh valid: Bacillus subtilis ClpP inhibition, validated hit; AID 743245; purified B. subtilis ClpP, FRET-FV substrate cleavage, 20 min; Potency, µM (series often up to 57.5 µM), usual class: inhibitors; shares compounds with ClpP mod; 40% of 470 active; further: nearly all actives have a fitted effect of over 70% in size
Hits are given with their value; [ ] = another dose, or the depositor's remark. Only a selection was taken, and hits are over-represented in it overall. Unless noted, the call rests on the fitted dose curve; in most records, active means well fitted curve in the direction sought with a large enough effect; inconclusive means small, poorly fitted or top-dose-only effect, or another doubt; inactive means no such curve, though single readings can be large; an effect the other way counts as inactive or inconclusive.

What do the screens show for `CCCNC(=O)c1cnn2c(C)c(Cc3c(C)cc(C)cc3C)c(C)nc12`?
ClpP mod: 10µM; ClpP inh valid: inactive

Results for Cc1ccccc1C(=O)Nc1cc(-c2ccc(Cl)cc2)nn1-c1ccccc1 ?
ClpP mod: inactive; ClpP inh valid: inactive

What do the screens show for `CNc1ccc2oc(C[C@H]3O[C@@]4(CC[C@H]3C)O[C@H]([C@H](C)C(=O)c3ccc[nH]3)[C@H](C)C[C@H]4C)nc2c1C(=O)O`?
Mm-Cpn inhibitor: inactive; p53 reactivator: inactive; USP2a block: inactive; ClpP mod: inactive; Eya2 phos inh: inactive; ClpP inh valid: 27µM

How did O=C(NCCc1ccc(Cl)cc1)c1ccc(Nc2nc3ccccc3n3nnnc23)cc1 do in these assays?
ClpP mod: inactive; ClpP inh valid: 22µM

How did CCCCC(=O)Nc1c(C(=O)N2CCN(c3ccccc3F)CC2)oc2ccccc12 do in these assays?
ClpP mod: 1.3µM; ClpP inh valid: inactive

What do the screens show for `O=C(c1ccc(N2CCN(CCO)CC2)nc1)N1CCOCC1`?
Mm-Cpn inhibitor: inactive; Integrin act MD: inactive; p53 reactivator: inconclusive; USP2a block: inactive; ClpP mod: inactive; Eya2 phos inh: inactive

How did CN1CC=C2C(C#N)=C(N)C(C#N)(C#N)C(c3ccncc3)C2C1 (stereo not drawn) do in these assays?
Mm-Cpn inhibitor: inactive; Integrin act MD: inactive; p53 reactivator: inactive; USP2a block: inactive; ClpP mod: 28µM; Eya2 phos inh: inactive

What do the screens show for `C[C@H]1CNC(=O)c2c(C(=O)Nc3ccc(CNC(=O)OC(C)(C)C)cc3)ncn21`?
Integrin act MD: 8.9µM; ClpP mod: inactive

Results for COCCCn1c(N)c(C(=O)OCCOC)c2nc3ccccc3nc21 ?
Mm-Cpn inhibitor: inactive; Integrin act MD: inactive; p53 reactivator: inactive; USP2a block: inactive; ClpP mod: inactive; Eya2 phos inh: inactive

How did Cc1ccccc1NC(=O)NCCN1CC1 do in these assays?
Mm-Cpn inhibitor: inactive; Integrin act MD: inactive; p53 reactivator: inactive; USP2a block: inactive; ClpP mod: inactive; Eya2 phos inh: inactive

What do the screens show for `Cc1cccc(CN2CCc3nc(N4CCN(c5ccccn5)CC4)ncc3C2)c1`?
ClpP mod: inactive

What do the screens show for `CC(Oc1ccc(Cl)cc1Cl)C(=O)Nc1ccc(S(=O)(=O)Nc2cnc3ccccc3n2)cc1` (stereo not drawn)?
Mm-Cpn inhibitor: inactive; Integrin act MD: inactive; p53 reactivator: inactive; USP2a block: inactive; ClpP mod: 16µM; Eya2 phos inh: inactive

What do the screens show for `CC(C)CCn1c(N)c(C(=O)NCc2cccs2)c2nc3ccccc3nc21`?
Mm-Cpn inhibitor: inactive; Integrin act MD: inactive; p53 reactivator: inactive; USP2a block: inactive; ClpP mod: 14µM; Eya2 phos inh: inactive

How did CC(C)OC(=O)c1c(N)n(Cc2ccco2)c2nc3ccccc3nc12 do in these assays?
Mm-Cpn inhibitor: inactive; Integrin act MD: inactive; p53 reactivator: inactive; USP2a block: inactive; ClpP mod: 14µM; Eya2 phos inh: inactive

Results for CC(C)OCCCNC(=O)c1c(N)n(Cc2cccs2)c2nc3ccccc3nc12 ?
Mm-Cpn inhibitor: inactive; Integrin act MD: inactive; p53 reactivator: inactive; USP2a block: inactive; ClpP mod: 10µM; Eya2 phos inh: inactive

What do the screens show for `C[C@H]1O[C@@H](O[C@H]2[C@@H](O)C[C@@H](O[C@H]3[C@@H](O)C[C@H](O[C@H]4CC[C@@]5(C)[C@H](CC[C@@H]6[C@@H]5CC[C@]5(C)[C@@H](C7=CC(=O)OC7)CC[C@]65O)C4)O[C@@H]3C)O[C@@H]2C)C[C@H](O)[C@@H]1O`?
ClpP mod: inactive

Results for CNC(=O)O/N=C/C(C)(C)S(C)=O (stereo not drawn) ?
ClpP mod: inactive

How did CCCCN1CC(O)=C(c2nc3ccccc3s2)C1=N do in these assays?
Mm-Cpn inhibitor: inactive; Integrin act MD: inactive; p53 reactivator: inconclusive; USP2a block: inactive; ClpP mod: inactive; Eya2 phos inh: inactive

What do the screens show for `Cc1ccccc1-n1c(O)c(/C=N/NC(=O)c2ccccc2O)c(=O)[nH]c1=S`?
Mm-Cpn inhibitor: inactive; Integrin act MD: inconclusive; p53 reactivator: inactive; USP2a block: inactive; ClpP mod: inactive; Eya2 phos inh: inactive

What do the screens show for `COc1ccc(NCC(=O)N2CCCC2)cc1Cl`?
Mm-Cpn inhibitor: inactive; Integrin act MD: inactive; p53 reactivator: inactive; USP2a block: inactive; ClpP mod: inactive; Eya2 phos inh: inactive

What do the screens show for `Fc1cccc(-c2ccc3c(c2)CN(c2cccc(Cl)c2)Cc2cnnn2-3)c1`?
ClpP mod: 32µM

Results for Cc1ccc(CNC(=O)c2ccc(Nc3nc4ccccc4n4nnnc34)cc2)cc1 ?
ClpP mod: inactive; ClpP inh valid: 2.7µM

Results for Oc1ccc(Cl)cc1Sc1cc(Cl)ccc1O ?
Integrin act MD: inactive

Results for Cc1cccc(NC(=O)Cn2cc(C(=O)C3CC3)c3ccccc32)c1C ?
Mm-Cpn inhibitor: inactive; Integrin act MD: inactive; p53 reactivator: inactive; USP2a block: inactive; Eya2 phos inh: inactive

Results for Cc1ccc(S(=O)(=O)N(C)CCCC(=O)N2CCN(c3ccccn3)CC2)cc1 ?
Mm-Cpn inhibitor: inactive; Integrin act MD: inactive; p53 reactivator: inactive; USP2a block: inactive; ClpP mod: 32µM; Eya2 phos inh: inactive

How did ClCCN(CCCl)c1ccc(C=Nc2ccc(/C=C/c3ccncc3)cc2)cc1 do in these assays?
ClpP mod: inactive

What do the screens show for `COc1ccc(C(=O)NCc2cc3ccccc3n2C)cc1`?
Mm-Cpn inhibitor: inactive; Integrin act MD: inactive; p53 reactivator: inconclusive; USP2a block: inactive; ClpP mod: inactive; Eya2 phos inh: inactive

What do the screens show for `COc1ccc(S(=O)(=O)NC(CC(=O)N2CCC3(CC2)OCCO3)c2ccco2)cc1` (stereo not drawn)?
Mm-Cpn inhibitor: inactive; Integrin act MD: inactive; p53 reactivator: inactive; USP2a block: inactive; ClpP mod: 2.8µM; Eya2 phos inh: inactive; ClpP inh valid: inactive

Results for CCn1nc(-c2ccccc2)nc2c(=O)n(C)c(=O)nc1-2 ?
Mm-Cpn inhibitor: inactive; Integrin act MD: inactive; USP2a block: inactive; ClpP mod: inactive; Eya2 phos inh: 56µM

Compound activity as filed in PubChem BioAssay.
